# Marburg entry inh – qHTS for inhibitors of binding or entry into cells for Marburg Virus; Marburg virus pseudotyped entry inhibition, cell reporter; Potency, µM (top dose mostly 37.8 µM), without a hit: at the top dose activity change, negative = inhibition, usual class: inhibitors; actives 1.8% (n = 300,000); AID 540276, 2011; calls by dose curve; tested in HEK293 cells; also: potency is read from the fitted curve at half-maximal effect; % is scaled to controls: 0 for no effect and ±100 for the full control effect
# Shiga toxin inh – A qHTS for Small Molecule Inhibitors of Shiga Toxin; Vero cells, Shiga toxin protein synthesis inhibition reporter; inhibition, % at 38.7 µM; actives 9.2% (n = 290,000); in the data active = inhibition mostly above about 28%, no sharp cut-off; inactive = mostly below about 43%; also: 0% is about no effect
# VACV mCherry inh – qHTS for Stage-Specific Inhibitors of Vaccinia Orthopoxvirus: mCherry Reporter Primary qHTS. Vaccinia virus mCherry reporter infection, fluorescence. Potency, µM (highest dose often 36.5 µM), for the others: top-dose activity change, negative = inhibition, most hits filed as inhibitors. actives 0.63% (n = 310,000). AID 720579, 2013; calls by dose curve; tested in A549 cells; also: potency is read from the fitted curve at half-maximal effect; % is scaled to controls: 0 for no effect and ±100 for the full control effect; nearly all actives have a fitted effect of over 35% in size
# CHX counter – Cycloheximide Counterscreen for Small Molecule Inhibitors of Shiga Toxin; cell reporter, cycloheximide protein synthesis inhibition counterscreen; max response, %; actives 12% (n = 300,000); AID 2314, 2010; in the data active = max response mostly above about 13%, no sharp cut-off; inactive = mostly below about 14%; also: read at 38.3 µM for the half of the compounds with a filed dose; 0% is about no effect
# VACV Venus inh – qHTS for Stage-Specific Inhibitors of Vaccinia Orthopoxvirus: Venus Reporter Primary qHTS; Vaccinia virus Venus reporter expression, fluorescence; Potency, µM (highest dose often 36.5 µM), inactives show at the highest dose activity change, negative = inhibition, most hits filed as inhibitors; actives 0.46% (n = 330,000); AID 720580, 2013; calls by dose curve; tested in A549 cells; also: potency is read from the fitted curve at half-maximal effect; % is scaled to controls: 0 for no effect and ±100 for the full control effect; nearly all actives have a fitted effect of over 30% in size
# Lassa entry inh – qHTS for Inhibitors of binding or entry into cells for Lassa Virus | Lassa virus pseudotype entry inhibition, cell reporter | Potency, µM (top dose mostly 37.9 µM), without a hit: at the top dose activity change, negative = inhibition, usual class: inhibitors | actives 1.2% (n = 300,000) | AID 540256, 2011; calls by dose curve; tested in HEK293 cells; also: potency is read from the fitted curve at half-maximal effect; % is scaled to controls: 0 for no effect and ±100 for the full control effect; nearly all actives have a fitted effect of over 50% in size
# * marks the source's active call; other numbers are inactive results; i = inactive; ? = inconclusive; nt = not tested or not shown; [ ] = another dose, or the depositor's remark. This excerpt belongs to a sample that is enriched for hits.
SMILES,Marburg entry inh,Shiga toxin inh,VACV mCherry inh,CHX counter,VACV Venus inh,Lassa entry inh
CC(C)C[C@H](CO)Nc1nc(Nc2cccc(Cl)c2)c2ncn(C(C)C)c2n1,nt,42*,?,23*,?,nt
COc1cccc(/C=N/n2c(SC)nnc2-c2ccccc2)c1OC,?,-15,-12%[1.46 µM],-2,-22%,11µM*
Cc1noc(-c2ccccc2OCC(=O)Nc2cccc([N+](=O)[O-])c2)n1,-29%[46.1 µM],nt,-12%,nt,-20%,?
CCN(CC)c1ccc(NC(=O)c2ccc3c(c2)OCO3)cc1,?,58*,?,55*,-20%,-11%[46.1 µM]
CCN1CCN(c2cc(C)c3cc(NC(=O)/C=C/c4ccc(C)cc4)ccc3n2)CC1,?,nt,-27%,nt,-29%,22%[46.1 µM]
Cc1cc(C)c2nc(N(CCCN(C)C)C(=O)c3ccc4c(c3)OCCO4)sc2c1,?,nt,-22%,nt,-21%,?
COc1ccc(NC(=O)CN(C)S(=O)(=O)c2ccc(C)cc2)c([N+](=O)[O-])c1,8%,-35,i,0,-10%,-3%
CC(=O)N[C@@H](Cc1c[nH]c2ccccc12)C(=O)OCC(=O)NCc1ccc2c(c1)OCO2,0%[46.1 µM],1,-13%,6,-6%,10%[46.1 µM]
Cc1cc(C)cc(NC(=O)c2cccc(C(=O)Nc3cc(C)cc(C)c3)n2)c1,4%,-4,-7%,0,-3%,?
Cc1cc2occ(CC(=O)N(C)CC(=O)Nc3ccccc3Br)c2cc1C,11%,nt,-18%,nt,-22%,-7%
O=[N+]([O-])c1ccccc1-c1cc(-c2ccccc2O)n[nH]1,?,69*,-25%,75*,-29%,?
Cc1cc(C(=O)CSc2nc3ccccc3o2)c(C)n1CC1CCCO1 (stereo not given),?,78*,nt,67*,-13%,?
Cc1ccc(C(=O)C=CNNC(=O)c2ccccc2)cc1,nt,44*,nt,33*,nt,nt
COc1ccc(/C=C/c2nnc(NC(=O)COc3ccc(C)cc3)s2)cc1,-15%,-9,-10%,14*,-10%,-3%
COc1ccc(-c2ccc(-c3noc(-c4ccccc4)n3)c(OC)n2)cc1,-3%,-4,-10%,1,-3%,20%
CC(=O)c1sc(N2CCOCC2)nc1-c1ccccc1,29%[46.1 µM],-6,-4%,6,-1%,?
CC(/C=C1\SC(=O)N(CC(=O)Nc2cccc(O)c2)C1=O)=C\c1ccccc1,12%,11,nt,11,nt,?
O=C(c1cccc([N+](=O)[O-])c1)N1c2ncnn2C2(CCCCC2)[C@@H]2CCCC[C@@H]21,1%[46.1 µM],nt,-10%,nt,-4%,11%[46.1 µM]
Cc1ccc2sc(N3CCN(C(=O)CCS(=O)(=O)c4ccc(Cl)cc4)CC3)nc2c1C,nt,nt,-7%,nt,0%,4%[46.1 µM]
CCOc1ccc(NC(=O)CSc2nc3nc4c(cc3c(=O)n2CC)COC(C)(C)C4)cc1,-6%[46.1 µM],25,15%,-3,0%,-16%[46.1 µM]
c1ccc(-c2ncc(-c3ccn[nH]3)s2)cc1,?,93*,-7%,46*,-4%,?
Cn1c2ccccc2c2cc(/C=N/NC(=O)c3ccc(N)cc3)ccc21,?,24,-21%,13,-28%,?
COc1ccccc1/C=C(/CC(=O)NCc1ccc2c(c1)OCO2)c1nc2ccccc2s1,?,67*,-12%,20*,-10%,-1%
Cc1cc(C)cc(NC(=O)C(=O)NCC2CCCO2)c1 (stereo not given),nt,32,nt,25*,nt,nt
Cc1ccc(S(=O)(=O)Nc2cccc(-c3cn4cccc(C)c4n3)c2)cc1,nt,nt,-6%,nt,-12%,-6%[46.1 µM]
COC(=O)C1CCN(C2=C(NS(=O)(=O)c3ccc(Cl)cc3)C(=O)c3ccccc3C2=O)CC1,nt,20,?,17,-3%,nt
COc1ccc(CNC(=O)Nc2ccc(OC)cc2)cc1,?,-5,i,-3,-10%,23%

# From PubChem BioAssay
